Data as given in the supplement of paper PMC9262897, “Low-cost anti-mycobacterial drug discovery using engineered E. coli” (Nature Communications, 2022).
Where a name gives a salt, the structure may show the parent alone. ± gives the standard deviation of the averaged measurements.

What was measured:
Experiment in all cases: growth (OD600 after 10 h); higher = more growth (less inhibition)
[1] = system: E. coli TESEC Alr+ wild-type control; conditions: compound 0.1 mM; raw OD600 reference: median of DMSO wells 0.241, cell-free background 0.041
Description: (§1)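 TESEC Mtb Alr E. coli, or the Alr+ wild-type control, in 384-well plates with Prestwick library compounds at 0.1 mM and 1% DMSO, across arabinose induction levels of 1E3 to 1E7 nM. Growth is read as OD600 after 10 h at 37 °C in triplicate biological replicates.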

E. coli TESEC Mtb Alr [2] = conditions: compound 0.1 mM
Description: as §1

E. coli TESEC Mtb Asd = conditions: compound 0.1 mM
Description: (§2)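 TESEC E. coli strains in which the native enzyme is deleted and replaced by arabinose-inducible Mtb Asd, DapB, CysH or TrpD, each grown in its selective medium. Strains were screened against the Prestwick library at 0.1 mM and 1% DMSO in 384-well format at low and high arabinose induction. Growth is read as OD600 after 10 h in triplicate.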

E. coli TESEC Mtb DapB = conditions: compound 0.1 mM
Description: as §2

[3] = system: E. coli TESEC Alr+ wild-type control; conditions: compound 0.1 mM; raw OD600 reference: median of DMSO wells 0.49, cell-free background 0.052
Description: (§3)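 TESEC Mtb Alr E. coli (ΔaraC ΔtolC ΔentC Δalr ΔdadX, arabinose-inducible Mtb Alr) or the Alr+ wild-type control strain, grown in defined M9-fructose medium without D-alanine in 96-well plates with Prestwick library compounds at 0.1 mM and 1% DMSO. Low Alr induction is 0.1 µM arabinose and high induction is 10 mM arabinose.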

E. coli TESEC Mtb Alr [4] = conditions: compound 0.1 mM; remark: listed apart in the source
Description: as §3

[5] = arabinose 1000 nM, raw OD600 reference: median of DMSO wells 0.294, cell-free background 0.041
[6] = arabinose 10000 nM, raw OD600 reference: median of DMSO wells 0.264, cell-free background 0.041
[7] = arabinose 100000 nM, raw OD600 reference: median of DMSO wells 0.201, cell-free background 0.041
[8] = arabinose 1000000 nM, raw OD600 reference: median of DMSO wells 0.193, cell-free background 0.041
[9] = arabinose 10000000 nM, raw OD600 reference: median of DMSO wells 0.146, cell-free background 0.041
[10] = arabinose induction (level): High, raw OD600 reference: median of DMSO wells 0.331, cell-free background 0.041
[11] = arabinose induction (level): Low, raw OD600 reference: median of DMSO wells 0.417, cell-free background 0.041
[12] = arabinose induction (level): High, raw OD600 reference: median of DMSO wells […], cell-free background 0.041
[13] = arabinose induction (level): Low, raw OD600 reference: median of DMSO wells 0.227, cell-free background 0.041
[14] = arabinose 100 nM, raw OD600 reference: median of DMSO wells 0.413, cell-free background 0.052
[15] = arabinose 10000000 nM, raw OD600 reference: median of DMSO wells […], cell-free background 0.052

Structure (SMILES) | growth [1] | growth (E. coli TESEC Mtb Alr [2]; [5]) | growth (E. coli TESEC Mtb Alr [2]; [6]) | growth (E. coli TESEC Mtb Alr [2]; [7]) | growth (E. coli TESEC Mtb Alr [2]; [8]) | growth (E. coli TESEC Mtb Alr [2]; [9]) | growth (E. coli TESEC Mtb Asd; [10]) | growth (E. coli TESEC Mtb Asd; [11]) | growth (E. coli TESEC Mtb DapB; [12]) | growth (E. coli TESEC Mtb DapB; [13]) | growth [3] | growth (E. coli TESEC Mtb Alr [4]; [14]) | growth (E. coli TESEC Mtb Alr [4]; [15])
CC[N+](C)(C)Cc1ccccc1Br [Bretylium tosylate] | 0.253 ± 0.011 | 0.323 ± 0.02 | 0.261 ± 0.0084 | 0.22 ± 0.0026 | 0.1733 ± 0.00021 | 0.1633 ± 0.00072 | 0.484 ± 0.032 | 0.476 ± 0.018 | 0.221 ± 0.025 | 0.241 ± 0.013 | 0.624 ± 0.021 | 0.409 ± 0.015 | 0.324 ± 0.017
CNCC[C@@H](Oc1cccc2ccccc12)c1cccs1 [(R)-Duloxetine hydrochloride] | 0.11 ± 0.038 | 0.0692 ± 0.004 | 0.04907 ± 0.00032 | 0.0556 ± 0.002 | 0.0447 ± 0.0038 | 0.0466 ± 0.0019 | 0.106 ± 0.066 | 0.0934 ± 0.04 | 0.0757 ± 0.0014 | 0.0799 ± 0.007 | 0.503 ± 0.049 | 0.4098 ± 0.0032 | 0.272 ± 0.011
CC(C)COCC(CN(Cc1ccccc1)c1ccccc1)N1CCCC1 (centres undefined) [Bepridil hydrochloride] | 0.03963 ± 0.00021 | 0.03953 ± 0.00038 | 0.03937 ± 0.00031 | 0.04057 ± 0.00029 | 0.03933 ± 5.8e-05 | 0.0411 ± 0.0014 | 0.04653 ± 0.00032 | 0.0475 ± 0.0016 | 0.0467 ± 0.0011 | 0.04587 ± 0.00031 | 0.04887 ± 0.00032 | 0.304 ± 0.21 | 0.0512 ± 0.0012
C[C@H]1C[C@@H]2[C@H]([C@@H](O)C[C@@]3(C)[C@H]2CC[C@]3(O)C(=O)CO)[C@@]2(C)C=CC(=O)C=C12 [Methylprednisolone, 6-alpha] | 0.202 ± 0.0042 | 0.254 ± 0.013 | 0.243 ± 0.0096 | 0.1512 ± 0.0011 | 0.116 ± 0.0032 | 0.134 ± 0.0027 | 0.259 ± 0.024 | 0.475 ± 0.018 | 0.175 ± 0.0055 | 0.213 ± 0.023 | 0.459 ± 0.028 | 0.431 ± 0.0047 | 0.295 ± 0.021
Cc1cccc(C)c1NC(=O)C1CCCCN1C (centres undefined) [Mepivacaine hydrochloride] | 0.233 ± 0.012 | 0.2802 ± 0.0024 | 0.273 ± 0.0048 | 0.199 ± 0.026 | 0.225 ± 0.013 | 0.136 ± 0.0053 | 0.366 ± 0.042 | 0.367 ± 0.045 | 0.203 ± 0.013 | 0.216 ± 0.024 | 0.46 ± 0.038 | 0.41 ± 0.011 | 0.365 ± 0.0059
CC(=O)/N=c1/sc(S(N)(=O)=O)nn1C [Methazolamide] | 0.247 ± 0.0057 | 0.301 ± 0.019 | 0.266 ± 0.0036 | 0.198 ± 0.019 | 0.193 ± 0.0042 | 0.138 ± 0.01 | 0.342 ± 0.034 | 0.447 ± 0.02 | 0.207 ± 0.013 | 0.228 ± 0.01 | 0.438 ± 0.049 | 0.397 ± 0.012 | 0.348 ± 0.027
O=c1[nH]c(=O)n([C@H]2C[C@H](O)[C@@H](CO)O2)cc1C(F)(F)F [Trifluridine] | 0.194 ± 0.02 | 0.213 ± 0.049 | 0.0994 ± 0.0099 | 0.121 ± 0.0045 | 0.082 ± 0.0069 | 0.135 ± 0.0027 | 0.13 ± 0.0033 | 0.203 ± 0.0098 | 0.164 ± 0.006 | 0.174 ± 0.0024 |  | 0.077 ± 0.0037 | 0.129 ± 0.023
CC(=O)NS(=O)(=O)c1ccc(N)cc1 [Sulfacetamide sodic hydrate] | 0.265 ± 0.006 | 0.313 ± 0.029 | 0.261 ± 0.0078 | 0.237 ± 0.011 | 0.187 ± 0.02 | 0.151 ± 0.0041 | 0.375 ± 0.022 | 0.407 ± 0.063 | 0.188 ± 0.0037 | 0.232 ± 0.048 |  | 0.406 ± 0.013 | 0.353 ± 0.018
C[C@]12CC[C@H]3C(=CCc4cc(O)ccc43)[C@@H]1CCC2=O [Equilin] | 0.126 ± 0.0019 | 0.17 ± 0.0095 | 0.226 ± 0.0079 | 0.154 ± 0.0054 | 0.0878 ± 0.0015 | 0.125 ± 0.0018 | 0.159 ± 0.0023 | 0.258 ± 0.044 | 0.174 ± 0.0089 | 0.183 ± 0.017 |  | 0.388 ± 0.0096 | 0.163 ± 0.0075
O=C(O)c1ccccc1Nc1cccc(C(F)(F)F)c1 [Flufenamic acid] | 0.0528 ± 0.00081 | 0.05003 ± 0.00047 | 0.04063 ± 0.00038 | 0.0593 ± 0.0024 | 0.04467 ± 0.00032 | 0.05807 ± 0.00038 | 0.0691 ± 0.017 | 0.0784 ± 0.0046 | 0.117 ± 0.0058 | 0.181 ± 0.046 |  | 0.0904 ± 0.038 | 0.0543 ± 0.00078
CC(=O)OCC(=O)[C@@]12OC3(CCCC3)O[C@@H]1C[C@H]1[C@@H]3CCC4=CC(=O)C=C[C@]4(C)[C@@]3(F)[C@@H](O)C[C@@]12C [Amcinonide] | 0.185 ± 0.011 | 0.287 ± 0.066 | 0.272 ± 0.011 | 0.241 ± 0.059 | 0.242 ± 0.07 | 0.172 ± 0.011 | 0.451 ± 0.11 | 0.402 ± 0.067 | 0.222 ± 0.043 | 0.265 ± 0.025 |  | 0.4092 ± 0.0021 | 0.304 ± 0.0053
O=C(O)c1ccccc1OP(=O)(O)O [Fosfosal] | 0.242 ± 0.0067 | 0.292 ± 0.017 | 0.266 ± 0.0057 | 0.192 ± 0.026 | 0.198 ± 0.0055 | 0.137 ± 0.0018 | 0.349 ± 0.051 | 0.424 ± 0.097 | 0.21 ± 0.017 | 0.239 ± 0.0092 |  | 0.405 ± 0.01 | 0.366 ± 0.0071
CC=CC1=C(C(=O)O)N2C(=O)[C@@H](NC(=O)[C@H](N)c3ccc(O)cc3)[C@H]2SC1 [Cefprozil] | 0.223 ± 0.0095 | 0.303 ± 0.0056 | 0.269 ± 0.016 | 0.184 ± 0.0039 | 0.194 ± 0.021 | 0.163 ± 0.0058 | 0.259 ± 0.048 | 0.417 ± 0.022 | 0.204 ± 0.0084 | 0.255 ± 0.039 |  | 0.414 ± 0.017 | 0.374 ± 0.015
Cc1[nH]c(=O)c(C#N)cc1-c1ccncc1 [Milrinone] | 0.199 ± 0.0031 | 0.27 ± 0.0094 | 0.229 ± 0.0033 | 0.169 ± 0.018 | 0.136 ± 0.0068 | 0.148 ± 0.0037 | 0.304 ± 0.06 | 0.329 ± 0.054 | 0.212 ± 0.0044 | 0.236 ± 0.014 |  | 0.43 ± 0.0055 | 0.305 ± 0.0071
